Results taken from PubChem BioAssay.
A number with no mark means an inactive call. The source made the active and inactive calls.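 How the source made its calls, unless noted: active means efflux inhibition above 0.42, the validation set average plus 4 SD; inconclusive means no clear call, values can overlap the other calls; inactive means the rest.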

Test system: anti-desmoglein-3 scFv antibody binding to human DSG3
Test: blockers of pathogenic pemphigus antibody–desmoglein-3 binding – biochemical, validation compound set, bead-based, flow cytometry, pilot screen (AID 588368;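 active means binding below the plate cutoff, the plate median minus 3 SD, with a reading above zero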;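 further: signal is the median channel fluorescence of bead-bound GFP antibody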)
Details: Protein G beads, DSG3-Fc, scFv-GFP binding, at 10 µM, hits give low values
For `Cc1oc2cc(O)cc(O)c2c(=O)c1-c1ccc2c(c1)OCCCO2`, the binding (% of control) was 101%.
Compound `O=C(c1ccco1)N1CCCN(Cc2nc(-c3ccc4c(c3)OCO4)no2)CC1` has a binding (% of control) of 94.7%.
`COc1ccc2nc(S(=O)Cc3ncc(C)c(OC)c3C)[nH]c2c1` (stereo not given) gave a binding (% of control) of 104%.
In the case of `CSCCC(NC(C)=O)C(=O)Oc1ccc2c3c(c(=O)oc2c1)CCCC3` (stereo not given), the binding (% of control) is reported as 93.2%.
`CCOC(=O)C1NN=C(C(=O)c2ccccc2)C1c1ccc(Cl)cc1` (stereo not given) showed a binding (% of control) of 99%.
`CSCCC(NC(=O)OC(C)(C)C)C(=O)Oc1ccc2c(=O)c(-c3ccc4c(c3)OCCO4)coc2c1` (stereo not given) gave a binding (% of control) of 100%.
For `COc1cc2c(cc1OC)/C(=C/c1ccc(Cl)cc1)C(=O)OC2`, the binding (% of control) was 104%.
In the case of `COc1ccc(-c2coc3c(CN4CCOCC4)c(O)ccc3c2=O)cc1`, the binding (% of control) is reported as 103%.
Work on `OCCC1CN(Cc2ccccc2-c2ccco2)CCN1C1CCCC1` (stereo not given) yielded a binding (% of control) of 101%.
With `O=C(O)C1CCN(C(=O)COc2ccc3c4c(c(=O)oc3c2)CCC4)CC1` the binding (% of control) was 109%.
Work on `Cc1ccc(C(=O)NCCNC(=O)c2ccccc2)cc1` yielded a binding (% of control) of 103%.
`CC(=O)OCC(=O)[C@@]1(O)CC[C@H]2[C@@H]3CCC4=CC(=O)C=C[C@]4(C)[C@H]3[C@@H](O)C[C@@]21C` gave a binding (% of control) of 98.1%.
Work on `CCCc1cc(C(N)=S)ccn1` yielded a binding (% of control) of 97.6%.
`Cc1ccc(Cl)c(Nc2ccccc2C(=O)O)c1Cl` showed a binding (% of control) of 103%.
`COc1ccccc1/C=C/C(=O)OCCN1CCOCC1` showed a binding (% of control) of 106%.
Compound `Fc1ccc(-c2cc(-c3ccccc3)nc(-n3cccn3)n2)cc1` has a binding (% of control) of 102%.
With `O=c1c(-c2ccccc2)c(O)c2cccc3c2n1CCC3` the binding (% of control) was 101%.
In the case of `COc1cc(CC(=O)NCCc2ccc(S(N)(=O)=O)cc2)cc(OC)c1OC`, the binding (% of control) is reported as 114%.
`CN(C)CCC(c1ccc(Cl)cc1)c1ccccn1` (stereo not given) showed a binding (% of control) of 107%.
Work on `Cc1ccc2nc(N=C(N)N)nc(C)c2c1` yielded a binding (% of control) of 109%.
In the case of `CCn1c(N2CCN(CC(=O)c3c(C)n(C)c4ccc(OC)cc34)CC2)nc2c1c(=O)[nH]c(=O)n2C`, the binding (% of control) is reported as 101%.
Work on `CC1(c2ccccc2)CC(C)(C)N2C(=O)C(=O)c3cccc1c32` (stereo not given) yielded a binding (% of control) of 98.7%.
With `O=C(COc1cc(O)c2c(=O)c3ccccc3oc2c1)OCc1ccccc1` the binding (% of control) was 93.3%.
`C[N+](C)(C)CCOP(=O)([O-])OC[C@H](O)CO` gave a binding (% of control) of 102%.
Compound `O=C(/C=C/Sc1ccccc1)c1ccccc1` has a binding (% of control) of 103%.
Compound `O=C1Cc2ccccc2C(c2ccccc2)N1` (stereo not given) has a binding (% of control) of 95.9%.
`Cc1ccc(NC(=O)CSc2nc(O)c(Cc3ccccc3)c(=O)n2-c2ccccc2)cc1` showed a binding (% of control) of 97.7%.
Work on `COCCn1c(SCCOc2ccccc2)nc2ccccc2c1=O` yielded a binding (% of control) of 103%.
`CC(=O)Oc1ccc2c(=O)c(Oc3ccccc3[N+](=O)[O-])coc2c1` gave a binding (% of control) of 101%.
Work on `CCc1c(C(C)=O)oc2ccc3c(C)cc(=O)oc3c12` yielded a binding (% of control) of 99%.
With `COc1ccc(-c2[nH]ncc2CN(C)C(C)c2ccon2)c(OC)c1` (stereo not given) the binding (% of control) was 105%.
With `Cc1c(O)c(=O)ccn1C` the binding (% of control) was 102%.
Work on `COc1ccc2cc(C(=O)Nc3ccc(S(N)(=O)=O)cc3)sc(=O)c2c1OC` yielded a binding (% of control) of 97.8%.
`Cc1cnc(NC(=O)C2=C(O)c3ccccc3S(=O)(=O)N2C)s1` showed a binding (% of control) of 93.7%.
Work on `O=C(O)c1ccc(N2C(=O)/C(=C\c3ccccc3)N=C2c2ccccc2)cc1` yielded a binding (% of control) of 98.1%.
`O=C(CCC(=O)NCCO)NCCO` showed a binding (% of control) of 100%.
Work on `CC(=O)O[C@H]1C[C@@]2(C)[C@@H](C[C@@H](O)[C@H]3[C@@]4(C)CC[C@@H](O)[C@@H](C)C4CC[C@@]32C)/C1=C(\CCC=C(C)C)C(=O)O` (stereo not given in full) yielded a binding (% of control) of 100%.
`O=C(c1cc2cc(Br)ccc2o1)N1CCCC1` showed a binding (% of control) of 103%.
`CCOc1ccc2nc(NC(=O)NC3CCCCC3)sc2c1` showed a binding (% of control) of 93.8%.
In the case of `O=C(/C=C/c1c[nH]c2ccccc12)c1cccc2ccccc12`, the binding (% of control) is reported as 100%.

Test system: not listed separately
Test: Nile Red efflux blockade in pump-expressing yeast – validation compound set, multiplex, phenotypic, pilot screen (AID 588506);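 further: Nile Red retained in cells so higher fluorescence means more efflux inhibition; 0 = negative control wells and 1 = enniatin B 25 µM full block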
Details: S. cerevisiae pump-expressing triplex, Nile Red efflux flow cytometry; at 10 µM; hits give high values; the pumps come from Candida albicans
`Cc1oc2cc(O)cc(O)c2c(=O)c1-c1ccc2c(c1)OCCCO2` gave an efflux inhibition (fraction of control) of 0.01.
For `O=C(c1ccco1)N1CCCN(Cc2nc(-c3ccc4c(c3)OCO4)no2)CC1`, the efflux inhibition (fraction of control) was 0.02.
In the case of `COc1ccc2nc(S(=O)Cc3ncc(C)c(OC)c3C)[nH]c2c1` (stereo not given), the efflux inhibition (fraction of control) is reported as -0.16.
In the case of `CSCCC(NC(C)=O)C(=O)Oc1ccc2c3c(c(=O)oc2c1)CCCC3` (stereo not given), the efflux inhibition (fraction of control) is reported as -0.01.
`CCOC(=O)C1NN=C(C(=O)c2ccccc2)C1c1ccc(Cl)cc1` (stereo not given) gave an efflux inhibition (fraction of control) of -0.005.
Work on `CSCCC(NC(=O)OC(C)(C)C)C(=O)Oc1ccc2c(=O)c(-c3ccc4c(c3)OCCO4)coc2c1` (stereo not given) yielded an efflux inhibition (fraction of control) of -0.1.
`COc1cc2c(cc1OC)/C(=C/c1ccc(Cl)cc1)C(=O)OC2` showed an efflux inhibition (fraction of control) of 0.3.
In the case of `COc1ccc(-c2coc3c(CN4CCOCC4)c(O)ccc3c2=O)cc1`, the efflux inhibition (fraction of control) is reported as 0.31.
For `OCCC1CN(Cc2ccccc2-c2ccco2)CCN1C1CCCC1` (stereo not given), the efflux inhibition (fraction of control) was 0.04.
`O=C(O)C1CCN(C(=O)COc2ccc3c4c(c(=O)oc3c2)CCC4)CC1` gave an efflux inhibition (fraction of control) of 0.
`Cc1ccc(C(=O)NCCNC(=O)c2ccccc2)cc1` showed an efflux inhibition (fraction of control) of -0.04.
Work on `CC(=O)OCC(=O)[C@@]1(O)CC[C@H]2[C@@H]3CCC4=CC(=O)C=C[C@]4(C)[C@H]3[C@@H](O)C[C@@]21C` yielded an efflux inhibition (fraction of control) of -0.09.
Compound `CCCc1cc(C(N)=S)ccn1` has an efflux inhibition (fraction of control) of -0.28.
`Cc1ccc(Cl)c(Nc2ccccc2C(=O)O)c1Cl` gave an efflux inhibition (fraction of control) of -0.13.
`COc1ccccc1/C=C/C(=O)OCCN1CCOCC1` gave an efflux inhibition (fraction of control) of 0.27.
For `Fc1ccc(-c2cc(-c3ccccc3)nc(-n3cccn3)n2)cc1`, the efflux inhibition (fraction of control) was 0.3.
`O=c1c(-c2ccccc2)c(O)c2cccc3c2n1CCC3` gave an efflux inhibition (fraction of control) of -0.09.
`COc1cc(CC(=O)NCCc2ccc(S(N)(=O)=O)cc2)cc(OC)c1OC` showed an efflux inhibition (fraction of control) of -0.04.
With `CN(C)CCC(c1ccc(Cl)cc1)c1ccccn1` (stereo not given) the efflux inhibition (fraction of control) was 0.05.
`Cc1ccc2nc(N=C(N)N)nc(C)c2c1` showed an efflux inhibition (fraction of control) of -0.02.
`CCn1c(N2CCN(CC(=O)c3c(C)n(C)c4ccc(OC)cc34)CC2)nc2c1c(=O)[nH]c(=O)n2C` showed an efflux inhibition (fraction of control) of -0.26.
In the case of `CC1(c2ccccc2)CC(C)(C)N2C(=O)C(=O)c3cccc1c32` (stereo not given), the efflux inhibition (fraction of control) is reported as 0.15.
Work on `O=C(COc1cc(O)c2c(=O)c3ccccc3oc2c1)OCc1ccccc1` yielded an efflux inhibition (fraction of control) of -0.01.
For `C[N+](C)(C)CCOP(=O)([O-])OC[C@H](O)CO`, the efflux inhibition (fraction of control) was 0.25.
For `O=C(/C=C/Sc1ccccc1)c1ccccc1`, the efflux inhibition (fraction of control) was -0.01.
Compound `O=C1Cc2ccccc2C(c2ccccc2)N1` (stereo not given) has an efflux inhibition (fraction of control) of 0.11.
Work on `Cc1ccc(NC(=O)CSc2nc(O)c(Cc3ccccc3)c(=O)n2-c2ccccc2)cc1` yielded an efflux inhibition (fraction of control) of -0.17.
Compound `COCCn1c(SCCOc2ccccc2)nc2ccccc2c1=O` has an efflux inhibition (fraction of control) of 0.36.
Compound `CC(=O)Oc1ccc2c(=O)c(Oc3ccccc3[N+](=O)[O-])coc2c1` has an efflux inhibition (fraction of control) of -0.06.
`CCc1c(C(C)=O)oc2ccc3c(C)cc(=O)oc3c12` showed an efflux inhibition (fraction of control) of -0.17.
With `COc1ccc(-c2[nH]ncc2CN(C)C(C)c2ccon2)c(OC)c1` (stereo not given) the efflux inhibition (fraction of control) was 0.01.
For `Cc1c(O)c(=O)ccn1C`, the efflux inhibition (fraction of control) was 0.27.
In the case of `COc1ccc2cc(C(=O)Nc3ccc(S(N)(=O)=O)cc3)sc(=O)c2c1OC`, the efflux inhibition (fraction of control) is reported as 0.19.
`Cc1cnc(NC(=O)C2=C(O)c3ccccc3S(=O)(=O)N2C)s1` gave an efflux inhibition (fraction of control) of 0.27.
Work on `O=C(O)c1ccc(N2C(=O)/C(=C\c3ccccc3)N=C2c2ccccc2)cc1` yielded an efflux inhibition (fraction of control) of -0.2.
`O=C(CCC(=O)NCCO)NCCO` showed an efflux inhibition (fraction of control) of 0.04.
In the case of `CC(=O)O[C@H]1C[C@@]2(C)[C@@H](C[C@@H](O)[C@H]3[C@@]4(C)CC[C@@H](O)[C@@H](C)C4CC[C@@]32C)/C1=C(\CCC=C(C)C)C(=O)O` (stereo not given in full), the efflux inhibition (fraction of control) is reported as 0.17.
`O=C(c1cc2cc(Br)ccc2o1)N1CCCC1` gave an efflux inhibition (fraction of control) of -0.07.
In the case of `CCOc1ccc2nc(NC(=O)NC3CCCCC3)sc2c1`, the efflux inhibition (fraction of control) is reported as 0.8 (active).
For `O=C(/C=C/c1c[nH]c2ccccc12)c1cccc2ccccc12`, the efflux inhibition (fraction of control) was 0.19.
